DAX1 inh-1 = NR0B1 (DAX1) inhibition; inhibition, % at 6.75 µM; HEK293 Gal4-DAX1 luciferase reporter, luminescence; actives 0.99% (n = 340,000); AID 504766;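 active = inhibition above the mean over all tested compounds plus 3 SD, cut at about 4.2% in these data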;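 note: 0% = DAX1-transfected cells with DMSO and 100% = empty-vector control cells with DMSO; inhibition shows as a rise in luminescence from relieved DAX1 repression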
Target sequence (P51843 207-470 limits assumed): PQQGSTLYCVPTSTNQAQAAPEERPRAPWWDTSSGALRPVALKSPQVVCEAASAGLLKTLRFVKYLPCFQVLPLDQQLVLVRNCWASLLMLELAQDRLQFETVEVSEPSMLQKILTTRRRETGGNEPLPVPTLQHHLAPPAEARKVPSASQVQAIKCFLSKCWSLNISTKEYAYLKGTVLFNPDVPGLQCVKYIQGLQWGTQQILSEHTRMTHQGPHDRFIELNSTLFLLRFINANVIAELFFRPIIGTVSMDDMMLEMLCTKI
ssDAF-12 act = S. stercoralis DAF-12 activation, primary screen | actives 1% (n = 370,000) | HEK293 ssDAF-12/GRIP1 lit1-tk-luc reporter, luminescence; % of 3 µM dafachronic acid response | activation, % at 6.8 µM;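 active = activation above the mean over all tested compounds plus 3 SD, cut at about 0.9% in these data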;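 note: 0% = DMSO-only wells and 100% = 3 µM delta7-dafachronic acid wells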
DAX1 inh-2 = blocks DAX1 repression of SF-1 activated StAR promoter; HEK293T StAR-luciferase reporter, SF-1/DAX-1 repression relief; actives 1.1% (n = 370,000); inhibition, % at 6.8 µM;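 active = inhibition above the mean over all tested compounds plus 3 SD, cut at about 3.6% in these data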;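 note: 0% = DAX-1 cells with DMSO and 100% = cells lacking DAX-1 with DMSO; higher inhibition means more luminescence from relief of DAX-1 repression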
hgDAF12 agonist = activates the H. glycines DAF-12 receptor ligand-binding domain. HEK293 GAL4-hgDAF12 UAS-luciferase reporter, agonist luminescence; normalized to butyrate control. activation, % at 6.8 µM. actives 1.8% (n = 370,000);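 active = activation above a cutoff set at the mean of all screened compounds plus 3 SD, cut at about 10% in these data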;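 note: 0% = DMSO wells and 100% = sodium butyrate wells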
hcDAF-12 act = activators of H. contortus DAF-12 nuclear receptor. HEK293 hcDAF-12 lit1-tk-luc reporter, luminescence; 0% DMSO, 100% Δ7-dafachronic acid. AID 652067. activation, % at 6.8 µM. actives 1.4% (n = 370,000);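 active = activation above the mean of all tested compounds plus 3 SD, cut at about 5.5% in these data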;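 note: 100% = response to 3 µM Δ7-dafachronic acid high control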
LXRb hcDAF ctr = LXR-beta agonism as hcDAF-12 counter-screen | shares compounds with hcDAF-12 act | HEK293 Gal4-LXR tk-luc reporter, luminescence, 24 h; normalized: DMSO 0%, positive control 100% | activation, % at 6.8 µM | 3,400 tested, under 10 active | AID 743027;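 active = mean percent activation of the reporter above a cutoff set as the average over tested compounds plus their standard deviation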
hcDAF12 conf = confirmation of H. contortus DAF-12 agonists | shares compounds with hcDAF-12 act | HEK293 hcDAF-12 lit1-tk-luc reporter, luminescence; % of Δ7-dafachronic acid response | activation, % at 6.8 µM | actives 61% (n = 3,400);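 active = mean activation across triplicate tests above the threshold derived from the earlier primary screen, cut at about 5.5% in these data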;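 note: 0% = DMSO only wells and 100% = 3 µM Δ7-dafachronic acid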
* = called active by the depositor; . = no result shown; ! = not active in a repeat. An excerpt weighted towards active compounds, which were near 4.1% of everything screened.

SMILES	DAX1 inh-1	ssDAF-12 act	DAX1 inh-2	hgDAF12 agonist	hcDAF-12 act	LXRb hcDAF ctr	hcDAF12 conf
Cc1ccc(C)c(NCC(=O)c2ccc(Cl)cc2)c1	-1.1	0.7	0.5	12.4*	7.1*	-0.2	0.7
C[C@H](O)[C@@H]1CN2CCc3c([nH]c4c(-c5ccc6c(c5)OCO6)cccc34)[C@@H]2C[C@@H]1N(C)C(=S)NCCc1ccccc1	.	-0.4	-0.1	1.6	0.4	.	.
COc1ccc2nc(-c3ccc(F)cc3)sc2c1	-1.8	1.0*	2.9	10.7*	9.3*	1.0	6.7*
O=C(O)C(=O)/C(=C\c1cccc(Cl)c1)c1ccc2ccccc2n1	2.3	2.1*	3.8*	11.2*	13.6*	0.3	8.6*
Cc1c(NC(=O)C2CCCN(S(=O)(=O)c3c(C(C)C)cc(C(C)C)cc3C(C)C)C2)c(=O)n(-c2ccccc2)n1C (stereo not drawn)	.	-1.2	-0.9	0.1	-1.4	.	.
O=C(c1ccc(CNc2c(NC3CCCCC3)c(=O)c2=O)cc1)N1CCc2ccccc21	1.3	1.1*	0.1	7.6	7.4*	-0.3	1.3
Cc1ccc2c(c1)sc(=NC(=O)C1CC1)n2C	3.0	1.7*	2.5	13.0*	8.7*	0.9	14.1*
Cc1noc(C)c1NC(=O)N(C)C[C@H]1OCCCC[C@@H](C)Oc2ccc(NC(=O)c3ccccc3)cc2C(=O)N([C@H](C)CO)C[C@@H]1C	0.5	-1.0	-0.2	0.1	-1.1	.	.
O=C1CCC[C@H]2C[C@H](NCc3cccnc3)CC[C@]23CCCN13	.	-0.7	.	-0.3	1.1	.	.
CCN(CC)C(=O)CC[C@@H]1CC[C@]2(CCCN(Cc3ccncc3)C2)O1	.	0.1	0.0	0.6	-1.8	.	.
Nc1nc(CSc2n[nH]c(-c3ccccc3)n2)nc(Nc2ccccc2)n1	-0.4	-1.7	-0.6	-4.4	-2.6	.	.
Cc1ccnc(SCc2cc(=O)c(OC(=O)c3ccc([N+](=O)[O-])cc3)co2)n1	.	-0.8	.	0.1	-2.2	.	.
O=C(OCC#CCSc1nnc(-c2cccc3ccccc23)o1)C1CCCC1	.	-2.1	.	-0.1	-2.6	.	.
COc1ccccc1OCCNC(=O)c1cc(F)c(F)cc1Cl	1.0	-0.2	0.3	3.2	7.8*	0.0	2.7
CCCC1CCC2(CC1)CCC2OC(=S)Nc1ccccc1Br (stereo not drawn)	.	-1.8	.	1.2	0.6	.	.
Cn1c(Cl)c(C(=O)Nc2ccc(Cl)cc2)c2ccccc21	2.9	0.7	-0.1	8.3	6.8*	0.3	5.9*
CCN(CC)C(=O)N1CCc2ccccc21	-0.1	-0.4	-0.8	0.5	6.7*	-0.2	3.4
O=S(=O)(N[C@@H]1CCCC[C@H]1N1CCOCC1)c1ccc(Cl)cc1	.	-1.3	.	2.0	-0.4	.	.
COc1ccc(C2NC(=O)c3ccccc3N2)cc1OC (stereo not drawn)	0.1	-0.6	1.4	5.1	0.4	.	.
Fc1cccc(Cl)c1/C=N/Nc1ccccn1	0.9	0.6	0.3	6.4	7.0*	0.2	10.0*
O=C1NC(=O)C(CC(=O)N(Cc2cccs2)C2(C(=O)NC3CCCC3)CCCCC2)N1 (stereo not drawn)	-0.9	-0.6	0.4	-0.7	8.7*	-0.2	0.2
COc1ccc(O)c(/C=C(\C#N)C(=O)Nc2ccccn2)c1	3.6	0.8	0.9	4.5	7.9*	0.4	5.7*
Cc1cc2ccccn2c1C(=O)Nc1ccccc1	0.9	1.0*	0.7	4.3	9.7*	0.4	9.6*
CN(C)S(=O)(=O)c1cccc(C(=O)N/N=C\c2ccccc2)c1	.	-0.8	0.2	10.0	3.7	.	.
O=C(Cc1cccs1)Nc1cccc(-c2nc3cc4ccccc4cc3[nH]2)c1	0.6	0.9	2.7	13.2*	9.4*	1.8	5.4
Cc1nn(-c2ccc(Cl)cc2)c(=O)c2ccccc12	1.7	1.1*	2.7	9.4	7.2*	0.6	9.9*
O=C(NC(=S)Nc1ccccc1N1CCCC1)c1ccco1	.	0.1	-0.2	4.9	7.6*	0.0	4.9

High-throughput results (PubChem BioAssay)
